HCV inhibitor: qHTS Assay for Inhibitors of Hepatitis C Virus (HCV); Huh7.5.1 HCVcc-Cre infection, luciferase reporter, 44 h; Potency, µM (doses to about 41.8 µM), for inactives: at the top dose activity change, negative = inhibition, actives largely listed as inhibitors; hit rate 3.4% among 340,000; AID 651820, 2012; note: potency is the fitted concentration of half-maximal effect; % is set by controls: 0 for no effect and ±100 for the full control effect
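Cells (1,000/well) were plated 4 h before compound, then infected with HCVcc-Cre virus (~0.5 moi). After 44 h further culture, infection was read as luciferase luminescence following a 15 min substrate incubation at room temperature.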
Sm TGR block: qHTS Assay for the Inhibitors of Schistosoma Mansoni Peroxiredoxins | Potency, µM (series often up to 114 µM), without a hit: top-dose activity change, negative = inhibition, usual class: inhibitors | hit rate 3% among 360,000 | purified TGR, DTNB reduction, TNB absorbance 405 nm | AID 485364, 2010; note: potency is the fitted concentration of half-maximal effect; % is set by controls: 0 for no effect and ±100 for the full control effect; nearly all actives have a fitted effect of over 60% in size
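Kinetic colorimetric format: TGR-catalysed, NADPH-driven DTNB reduction monitored via TNB absorbance. Enzyme dispensed at 20 nM; compound exposure 15 min at room temperature before reaction start.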
Pf growth 96h: Primary qHTS for delayed death inhibitors of the malarial parasite plastid, 96 hour incubation; AID 504834, 2011; Potency, µM (series often up to 28.7 µM), for inactives: at the highest dose activity change, negative = inhibition, actives largely listed as inhibitors; P. falciparum luciferase reporter growth, 96 h; hit rate 6.9% among 320,000; note: potency is the fitted concentration of half-maximal effect; % is set by controls: 0 for no effect and ±100 for the full control effect
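Compounds incubated with erythrocytes infected by luciferase-expressing P. falciparum (2% hematocrit, 0.05% parasitemia final) for 96 hours, 37 C in 5% CO2. Growth inhibition scored as decreased luciferase luminescence.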
Pf growth 48h: Primary qHTS for delayed death inhibitors of the malarial parasite plastid, 48 hour incubation | P. falciparum luciferase growth in erythrocytes, 48 h | Potency, µM (series often up to 28.7 µM), inactives show at the highest dose activity change, negative = inhibition, usual class: inhibitors | hit rate 5.9% among 310,000; note: potency is the fitted concentration of half-maximal effect; % is set by controls: 0 for no effect and ±100 for the full control effect
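Cell-based growth assay: transgenic P. falciparum expressing firefly luciferase, cultured in red cells within RPMI 1640 containing 0.5% w/v Albumax, 24 mM bicarbonate and gentamycin. A drop in luciferase activity indicates inhibition.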
SARS PLpro yeast: qHTS of Yeast-based Assay for SARS-CoV PLP. AID 485353, 2010. hit rate 0.19% among 330,000. S. cerevisiae expressing SARS-CoV PLpro, growth rescue. Potency, µM (top dose mostly 32.9 µM), without a hit: at the highest dose activity, positive = growth rescue, actives largely listed as activators; calls by dose curve; note: potency is the fitted concentration of half-maximal effect; 0% is about no effect; nearly all actives have a fitted effect of over 55% in size
HCMV antiviral: qHTS Assay for inhibitors of the human cytomegalovirus (HCMV); HFF cells, HCMV-luciferase reporter, 72 h; stronger effect = lower value; activity change, negative = inhibition, % at 57.5 µM; hit rate 4.5% among 410,000; AID 1259415, 2018; in the data active = activity change below about -60%; inconclusive = no clear call, values can overlap the other calls; inactive = above about -39%; note: % is set by controls: 0 for no effect and ±100 for the full control effect
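Two-dose cell screen: HFF monolayers treated with compounds and infected with luciferase-expressing HCMV at 1 PFU/cell, 72 h at 37C, then lysed for luciferase measurement.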
Numbers without * were called inactive; ? = inconclusive; / = no result shown; [ ] = dose if it differs, or a comment. Rows were chosen to be rich in hits. Some 15% of all compounds tested hit in one or more screens of this group. Unless noted, calls come from the whole dose curve; as a rule, active = well fitted curve in the direction sought with a large enough effect; inconclusive = small, poorly fitted or top-dose-only effect, or another doubt; inactive = no such curve, though single readings can be large; an effect the other way counts as inactive or inconclusive.

SMILES	HCV inhibitor	Sm TGR block	Pf growth 96h	Pf growth 48h	SARS PLpro yeast	HCMV antiviral
CC(=O)N1CCN(c2ccc(NCc3ccc4c(c3)OCO4)cc2)CC1	-17.4%	?	187.5%	-29.4%	-5.6%	-27.4
Cc1ccc(Cl)cc1N(CC(=O)NC(C)c1ccccc1)S(C)(=O)=O (configuration not stated)	6.0%	2.8%	-17.9%	39.6%	-2.7%	22.4
O=C(NCc1cccc(F)c1)[C@@H]1[C@@H](CO)[C@@H]2Cn3c(cccc3=O)[C@H]1N2C(=O)c1cnccn1	/	/	/	/	/	-8.9
CCOc1ccc(NC(=O)Cc2cccc3ccccc23)c([N+](=O)[O-])c1	-0.8%	-0.8%	28.7%	-8.9%	-11.9%	-73.5*
O=C(N/N=C/c1ccc(-c2cccc(C(F)(F)F)c2)o1)c1cccc(F)c1	?	-19.5%	?	11.7µM*	-17.3%	?
COc1cccc(Nc2nc(-c3sc(NC(=O)c4ccccc4)nc3C)cs2)c1	-18.7%	-1.2%	4.15µM*	5.22µM*	-2.1%	-60.6*
CC1=CC(C)(C(Cl)(Cl)Cl)C(C)=CC1=NO (configuration not stated)	/	/	/	/	/	-69.3*
Cc1ccc2nc(-c3ccccn3)c(Nc3ccc(F)cc3)n2c1	/	6.2%	/	/	/	-93.8*
COC(=O)C[C@H]1C[C@H]2c3cc(NC(=O)C4CCC4)ccc3O[C@H]2[C@H](CO)O1	/	/	/	/	/	-21.2
C/C(CCC(C)C)=N\Nc1cc(C)c2ccccc2n1	2.9%	6.7%	16.5µM*	?	1.9%	68.0
Oc1ccc(CC2CC3CCN2CC3)cc1O (configuration not stated)	19.8%	-10.6%	52.8%	-6.3%	5.7%	-4.8
Cc1cc(N=NC(=O)c2ccccc2O)c2ccccc2c1O	?	9.0%	?	55.1%	-8.3%	-72.7*
COc1ccccc1Cc1c(-c2cccc(Cl)c2)nc2c3ccccc3ccn12	/	/	/	/	/	61.1
Cc1ccc(S(=O)(=O)N2CCC(Oc3cccc(C(F)(F)F)c3)CC2)cc1	?	3.8%	2.33µM*	2.2%	-1.3%	-23.8
CCCC1=Nc2cc(C(=O)NCCCN(CC)CC)ccc2Sc2ccccc21	/	5.6%	/	/	/	-10.9
CCOCC(O)CSCc1ccc(Cl)cc1 (configuration not stated)	6.5%	10µM*	6.3%	8.9%	/	-29.2
S=C(Nc1ccc2nccnc2c1)N1CCOCC1	9.5%	-28.9%	?	57.7%	0.2%	15.6
Cc1ccc(NC2=C(NC(=O)c3ccccc3)C(=O)c3ccccc3C2=O)cc1Cl	?	1.58µM*	?	0.294µM*	-47.7%	?
O=C(O)Cc1c(O)ccc2ccccc12	11.8%	-16.3%	14.7%	5.2%	5.1%	1.7
O=C(Nc1nncs1)c1cc2c(s1)CCC2	13.1%	-12.3%	190.4%	169.2%	-12.1%	63.2
FC(F)Sc1ccc(NC(=S)NC(c2ccccc2)c2ccccc2)cc1	?	8.3%	?	-46.4%	-11.3%	-97.6*
CN1C(C(=O)NCc2ccc(OC(F)(F)F)cc2)CC2Cn3c(nc4cc5ccccc5cc43)C21 (configuration not stated)	?	-13.8%	-19.4%	9.1%	-3.5%	-20.8
CCOC(=O)c1ccc(N2C(=O)C(CC(N)=O)N(CCc3ccc(OC)c(OC)c3)C2=S)cc1 (configuration not stated)	6.2%	0.2%	59.6%	14.7µM*	-3.0%	35.9
Cc1cccc(C2c3[nH]c4ccccc4c3CCN2C(=O)c2noc3c2CCCC3)n1 (configuration not stated)	?	-1.5%	13.1µM*	?	-3.5%	2.8
O=S(=O)(c1cccc(C(F)(F)F)c1)N1CCC(c2cc(-c3cccc4ccccc34)n[nH]2)CC1	0.9%	-26.2%	10.4µM*	?	-3.2%	22.3
SMILES	HCV inhibitor	Sm TGR block	Pf growth 96h	Pf growth 48h	SARS PLpro yeast	HCMV antiviral
COc1ccccc1C(=O)Nc1ccc2c(c1)CCCN2C(=O)c1cccs1	?	-5.4%	1.5%	-3.4%	-66.3%	-60.4*
FC(F)(F)c1ccc(Cl)c(N/N=C/c2ccc(N3CCOCC3)s2)c1	0.7%	-2.6%	7.38µM*	?	-21.8%	-25.7
COC(=O)CC(=O)CC(NS(=O)(=O)c1ccc(C)cc1)c1ccccc1 (configuration not stated)	/	/	/	/	/	62.6
CC1CCN(CCOc2ccc(OCc3ccccc3)cc2)CC1	?	-13.5%	-21.8%	15.0%	-24.3%	-27.8
CCOC(=O)[C@]12Cc3cc(Cl)ccc3[C@H]1N(Cc1ccccc1)C(=O)c1ccccc12	-12.9%[8.37 µM]	/	/	/	/	-34.0
C=CCc1ccccc1OCCSc1nc(-c2ccccc2F)nc2cc(=O)[nH]n12	/	-0.1%	/	/	/	-14.9
O=C(CSC1=NS(=O)(=O)c2cc(Cl)ccc2N1)c1ccc(Cl)cc1	19.0%	-1.2%	-11.5%	13.0%	-1.0%	-15.0
CCCCN(C(=O)c1cc(Cl)nc2ccccc12)c1c(N)n(CCCC)c(=O)[nH]c1=O	-2.2%	-0.9%	-11.3%	?	2.2%	-18.0
Cc1ccc(C)c(NC(=O)C2CCN(S(=O)(=O)c3c(C)noc3/C=C/c3cccs3)CC2)c1	/	-0.2%	/	/	/	?
CCCCN1C(=O)NC(c2ccc(OC)cc2)C(C(=O)OCc2ccccc2)=C1C (configuration not stated)	?	6.8%	5.22µM*	?	0.9%	-14.8
COc1ccc(C=O)cc1CSc1nnc(COc2cccc3cccnc23)o1	6.5%	1.5%	134.7%	-11.3%	-13.8%	-13.1
Cc1cc(NC(=O)c2c(-c3c(Cl)cccc3Cl)noc2C)n(C)n1	0.5%	8.2%	?	12.9%	-0.1%	-14.4
CSc1cccc(NC(=O)Nc2ccccc2C(N)=O)c1	-21.3%	12.3%	?	?	2.7%	7.0
CCOC(=O)[C@]12Cc3ccc(C)cc3[C@H]1N(C1CCCCC1)C(=O)c1cc(OC)ccc12	/	/	/	/	/	-103.2*
CCN(CC)S(=O)(=O)c1ccc2c(c1)N(CC(=O)Nc1cccc(C#N)c1)C(=O)CO2	/	5.5%	/	/	/	-11.1
CC(C)(C)n1nnnc1CN1CCN(C(c2ccccc2)c2ccccc2)CC1	?	7.7%	-13.3%	5.22µM*	9.2%	-7.3
Cc1cc(C)c2[nH]c(O)c(N=NC(=S)NCC3CCCO3)c2c1 (configuration not stated)	-6.3%	2.2%	?	?	-5.6%	-18.4
Cc1cc2[nH]c(=O)c(=O)[nH]c2cc1S(=O)(=O)Nc1cccc(C)c1C	1.9%	2.9%	26.0%	0.0%	/	9.9
COc1ccc(-c2nc(CS(=O)CC(=O)NCCc3ccc(Cl)cc3)c(C)o2)cc1OC (configuration not stated)	/	?	/	/	/	-19.6
